# Laboratory results published in PubChem BioAssay.
# The source made the active and inactive calls. Rule as the data show it: active = nuclear beta-catenin stimulation mostly above about 4.2% (no sharp cut-off); inactive = mostly below about 10%.
# Test: Wnt pathway potentiators raising nuclear beta-catenin – imaging, WNT3A-conditioned medium, mouse C2C12, NPC library, primary screen (AID 1117326); also: reference of the scale not given here
# Details: at 10 µM, hits give high values
row,SMILES,nuclear beta-catenin stimulation
1,NC(=O)CC[C@@H]1NC(=O)[C@H](Cc2ccccc2)NC(=O)[C@H](Cc2ccc(O)cc2)NC(=O)CCSSC[C@@H](C(=O)N2CCC[C@H]2C(=O)N[C@@H](CCCN=C(N)N)C(=O)NCC(N)=O)NC(=O)[C@H](CC(N)=O)NC1=O,-0.6% (inactive)
2,NCCNc1ccc(NCCN)c2c1C(=O)c1ccncc1C2=O,22.6% (inactive)
3,O=C(O)Cc1ccccc1Oc1ccc(Cl)cc1Cl,0.5% (inactive)
4,Cc1ccc(C(C)C)c(O)c1,0.6% (inactive)
5,CCN1/C(=C/C=C/c2sc3ccccc3[n+]2CC)Sc2ccccc21,1.2% (inactive)
6,CCc1cc2cc(OC)c(OC)cc2c(Cc2ccccc2)n1,7.1% (inactive)
7,C=C(C)C(=O)OCC(O)CO (centres undefined),7.5% (inactive)
8,CCCCCCCCCCCC(=O)OCC(O)CO (centres undefined),-1.2% (inactive)
9,CN1CCN(C(=O)C2CCCCC2)CC1,0% (inactive)
10,CC(=O)O[C@H]1C[C@@H]2CC[C@H]3[C@H]4C[C@H]([N+]5(C)CCCCC5)[C@@H](OC(C)=O)[C@@]4(C)CC[C@@H]3[C@@]2(C)C[C@H]1[N+]1(C)CCCCC1,0.7% (inactive)
11,NS(=O)(=O)c1ccc(N2CCCCS2(=O)=O)cc1,0.5% (inactive)
12,NC(=O)NS(=O)(=O)c1ccc(Cl)cc1,1.1% (inactive)
13,CCOC(=O)c1cccc(N)c1,-0.3% (inactive)
14,CCCCCCCCCCCCCCCCCC(=O)[O][Al],0.2% (inactive)
15,C[C@H](CCC(=O)O)[C@H]1CC[C@H]2[C@@H]3CC[C@@H]4C[C@H](O)CC[C@]4(C)[C@@H]3C[C@H](O)[C@]12C,-0.7% (inactive)
16,O=C(CCOCCOCCOCCOCCC(=O)Nc1c(I)cc(I)c(C(=O)O)c1I)Nc1c(I)cc(I)c(C(=O)O)c1I,-0.1% (inactive)
17,CC(CC(C#N)(c1ccccc1)C(C)C)N(C)C (centres undefined),2.7% (inactive)
18,CNC(=O)c1cnn(-c2nc(N)c3ncn([C@@H]4O[C@H](CO)[C@@H](O)[C@H]4O)c3n2)c1,2.6% (inactive)
19,O=C(O)c1cc(=O)c2c3nc4ccccc4oc-3cc(=O)c2[nH]1,-0.4% (inactive)
20,Cc1oc(=O)oc1COC(=O)[C@@H]1N2C(=O)[C@@H](NC(=O)[C@H](N)c3ccccc3)[C@H]2SC1(C)C,0.5% (inactive)

row,SMILES,nuclear beta-catenin stimulation
1,CCCCCCCCCCCCCC[N+](C)(C)C,61.2% (active)
2,COc1cc2c(cc1OC)CN(C(=O)[C@H](C)N[C@@H](CCc1ccccc1)C(=O)O)[C@H](C(=O)O)C2,-0.2% (inactive)
3,CCOC(=O)c1cccnc1,0.1% (inactive)
4,Cc1cc(CC(=O)O)c(C)n1-c1ccc(Cl)cc1,-0.5% (inactive)
5,CCOC(=O)C(C#N)=C(c1ccccc1)c1ccccc1,0.9% (inactive)
6,CC1CCCCN1CCCOC(=O)c1ccc(OC2CCCCC2)cc1 (centres undefined),14.4% (inactive)
7,NC(=S)N/N=C/c1cccnc1,0.4% (inactive)
8,C[C@@H](N)C(=O)O,1.4% (inactive)
9,C[N+]1(CC2COC(c3ccccc3)(c3ccccc3)O2)CCCCC1 (centres undefined),1.5% (inactive)
10,O=C(O)CNC(=O)c1ccccc1,1.3% (inactive)
11,CC(CSC(=O)c1ccccc1)C(=O)N1C[C@@H](Sc2ccccc2)C[C@H]1C(=O)O (some centres undefined),-1% (inactive)
12,O=C(O)c1ccccc1S,4.7% (inactive)
13,CC[N+](CC)(CC)CCOC(=O)C(C1CCCC1)C1CCCC1,1.2% (inactive)
14,O=C(O)[C@@H]1C(=CCO)O[C@@H]2CC(=O)N12,1.3% (inactive)
15,N[C@@H](Cc1cc(I)c(O)c(I)c1)C(=O)O,15% (inactive)
16,Cc1cc(O)c(C)c(C)c1O,2.1% (inactive)
17,CC(C)=CCC/C(C)=C/CC/C(C)=C/CCC(=O)OC/C=C(\C)CCC=C(C)C,0.5% (inactive)
18,O=C(/C=C/c1ccc(O)c(O)c1)O[C@@H]1C[C@@](OC(=O)/C=C/c2ccc(O)c(O)c2)(C(=O)O)C[C@@H](O)[C@@H]1O,0.7% (inactive)
19,CCO[C@@H]1O[C@H](C(COCc2ccccc2)OCc2ccccc2)[C@H](OCc2ccccc2)[C@H]1O (some centres undefined),-1.3% (inactive)
